Bioassay records deposited in PubChem by several laboratories.
Shown are actives, neighbours in structure and some others; about 1.6% of the full set was active somewhere.
eIF4H FP inh: inhibitors of RNA binding by human eIF4H; Q15056; AID 2012; actives 0.94% (n = 290,000); eIF4H fluorescence polarization binding assay; inhibition, % at 35 µM;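 further: calls also rest on retests at 20 µM and on dose response follow-up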
PABP1 MLLE inh: inhibitors of microRNA-mediated deadenylation, human PABP1 MLLE binding | inhibition, % at 20 µM | actives 0.36% (n = 360,000) | AID 588489 | GST-MLLE / FITC-PAM2 fluorescence polarization | P11940; in the data active means inhibition above about 35%, passing the limit was not always enough;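 further: plate controls were DMSO wells with GST-MLLE for no effect and wells lacking GST-MLLE protein for full effect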
PABP polyA inh: blocks human PABP binding to poly(A) RNA. P11940. fluorescence polarization. calls only at 35 µM. actives 1% (n = 290,000);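 further: calls also rest on retests at 20 µM and on dose response follow-up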
PERK inhibitor: inhibitors of human PERK kinase | Q9NZJ5 | CHO PERK-DD fusion, SEAP luminescence translation reporter | inhibition, % at 5.6 µM | actives 0.17% (n = 220,000);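 active means inhibition above the mean inhibition of all tested compounds plus 3 SD, set separately per screening campaign, cut at about 2.9% in these data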;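 further: PERK kinase domain activated by AP20187 dimerizer at 100 nM; 0% = DMSO with dimerizer and 100% = rapamycin at 8.4 µM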
eIF4E-4G inh: eIF4E/eIF4G interaction inhibition in translation initiation | P63073+Q04637 | TR-FRET eIF4E-eIF4GI(517-606) binding, 2 h | inhibition, % at 21.7 µM | actives 0.37% (n = 220,000) | AID 782;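 active means inhibition above about 30%, limit read from the data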;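 further: 0% = full FRET control wells and 100% = background wells lacking eIF4GI fragment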
Active calls of the source: *; i = inactive; ? = inconclusive; / = not tested or not shown; + = active, no number; [ ] = another dose, or the depositor's remark. Unless noted, how the calls were made is not given here.

SMILES | eIF4H FP inh | PABP1 MLLE inh | PABP polyA inh | PERK inhibitor | eIF4E-4G inh
CCCCC1=CC2=CC(=O)C(C)(OC(=O)CC)C(=O)C2=CN1c1ccccc1 (centres undefined) | 83 | 3 | + | / | 71*
CCC(=O)/C=C1/Sc2ccc(OC)cc2N1CCO | -6 | 45* | i | 1 | -1
Cc1c(Cl)cnn1CC(=O)NC1C(=O)N2C(C(=O)O)=C(CSc3nnnn3C)CSC12 (centres undefined) | 28 | 30 | i | 0 | 5
S=C(Nc1ccccc1)Nc1nc2ccccc2n1CCOc1ccccc1 | 0 | 29 | i | -1 | -11
CCc1nc2sc3ccccc3c(=O)c2c(=O)n1Cc1ccco1 | 69* | 15 | + | 0 | 19
CCC(C)Oc1ccc(/C=C/c2[nH]c(=O)[nH]c(=O)c2[N+](=O)[O-])cc1OC (centres undefined) | 10 | -10 | i | 2 | -1
COc1ccc(OC)c(S(=O)(=O)N2CCN(C(=O)c3cc(C4CC4)nn3-c3ccccc3)CC2)c1 | / | 68* | / | / | /
O=c1oc2cc([N+](=O)[O-])ccc2nc1/C=C(\O)c1cccc(Br)c1 | 8 | -5 | i | 1 | 2
O=C(Cn1nnc(-c2cccs2)n1)NCc1ccco1 | 2 | -5 | i | 2.9* | -1
CSc1ccccc1NC(=O)c1ccccc1C | 2 | 20 | i | 2 | 47*
NC(=O)C12CCCC(Br)(CCC1)C2 | -9 | -8 | i | 0 | 92*
CC1CC(C)CN(CCCNS(=O)(=O)c2cc(Br)cc3c2N(C(=O)C2CC2)CC3)C1 (centres undefined) | -7 | 5 | i | / | /
S=C(NCc1ccc(Cl)cc1)NN1CCOCC1 | -4 | -18 | i | 1 | -4
COC(=O)c1c(NC(=O)c2ccc(C)o2)sc2c1CCCCC2 | 10 | 37* | i | 0 | 1
CCOC(=O)c1nnn(-c2nonc2N)c1COc1ccccc1 | 31 | -11 | + | 0 | 1
c1ccc2[nH]c(SN3CCOCC3)nc2c1 | 7 | / | i | 1 | 44*[fluorescence artefact?]
CC(C)C(NC(=O)c1c(F)cccc1F)C(=O)N1CCN(c2ncccn2)CC1 (centres undefined) | / | 4 | / | / | /
CC(=O)c1ccc(NC(=S)NC(=O)/C=C/c2ccco2)cc1 | 62* | 26 | + | / | /
Cc1nc(NC(N)=S)sc1C(=O)Nc1ccccc1 | 1 | 41* | i | 1 | -2
Cc1nnc(N2C(=O)C(O)=C(C(=O)c3ccco3)C2c2ccc(C(C)C)cc2)s1 (centres undefined) | 52* | 31 | + | -1 | 0
COc1cccc(NC(=S)N/N=C2/CCCCc3ccccc32)c1 | 18 | 45* | i | 0 | -3
CN1c2ccsc2C(O)=C(C(=S)Nc2ccccc2)S1(=O)=O | 44 | 28 | i | 0 | 6
COC(=O)C1=C(C(=O)OC)C(c2cc(Cl)ccc2O)c2sc(=O)[nH]c2S1 (centres undefined) | 7 | 33 | i | 1 | -1
COc1ccc(F)cc1-c1cc(NC=O)c2ncc(-c3cccc(C(F)(F)F)c3)n2c1 | / | -5 | / | / | /
COc1ccc2nc3n(c(=O)c2c1)-c1ncccc1C(=O)NC3Cc1ccccc1 (centres undefined) | / | -4 | / | / | /
SMILES | eIF4H FP inh | PABP1 MLLE inh | PABP polyA inh | PERK inhibitor | eIF4E-4G inh
N=C1/C(=C\c2ccc(-c3cccc(C(=O)O)c3)o2)C(=O)N=C2SC=C(c3ccccc3)N12 | 58* | -79 | + | 0 | 65*
COc1ccccc1NS(=O)(=O)c1ccc(NN=C2CCCC2)c([N+](=O)[O-])c1 | 4 | -14 | i | 1 | 67*[fluorescence artefact?]
C/C(=N\NC(=O)c1nnn(-c2nonc2N)c1CN1CCC(C)CC1)c1ccc(Br)cc1 | / | 2 | / | / | /
COc1ccc(N=Nc2n(C)c3ccccc3[n+]2C)cc1 | ? | / | ? | 3.4* | 3
Cc1noc(C)c1S(=O)(=O)Nc1ccc2c(c1)C(=O)N([C@@H](C)CO)C[C@H](C)[C@@H](CN(C)Cc1ccc(C(F)(F)F)cc1)OCCCC[C@H](C)O2 | / | 5 | / | / | /
Cc1ccc(C(=O)Nc2sc3c(c2C(=O)O)CCCCC3)o1 | -6 | 31 | i | 1 | -5
Cc1ccc(/C(N)=N/OC(=O)CSc2ccccc2)cc1 | 1 | 20 | i | 0 | 2
Cc1cc(NC(=O)CSc2nccn2-c2cccc(Cl)c2)no1 | -5 | 69* | i | / | /
Cc1cc(C)c2c(=O)[nH]c(=O)n(Cc3ccccc3)c2n1 | 103* | -74 | + | -1 | -1
O=C1CC[C@@H]2C[C@@]3(C[C@@H]4CCN1[C@H]24)Nc1cc([N+](=O)[O-])ccc1NC3=NCc1ccccc1 | / | -29 | / | / | /
Cc1cccc(N2CCN(C(=O)c3ccc4nc(-c5ccco5)c(-c5ccco5)nc4c3)CC2C)c1 (centres undefined) | 93* | 12 | + | 0 | -9
CCc1c(Cl)nc(N)nc1Nc1ccccc1C | / | -54 | / | / | /
CC1=NN(c2ccccc2)C(=O)C1C(=O)c1ccccc1 (centres undefined) | -3 | 2 | i | 1 | 0
COc1ccccc1-c1nc2s/c(=C\c3cccs3)c(=O)n2n1 | 5 | -1 | i | 0 | -24
Cc1cc(C(F)(F)F)nn1CC(=O)NNC(=S)Nc1ccc(Cl)cc1 | 5 | 29 | i | 0 | 2
CC(=O)Oc1ccc(C(=O)NCc2ccco2)cc1 | -6 | 11 | i | / | /
Cc1ccc(CNC(=O)c2c(-c3ccccc3Cl)noc2C)cc1 | -1 | -10 | i | / | /
COc1ccccc1N1CCN(C(=O)c2ccc3nc(-c4ccco4)c(-c4ccco4)nc3c2)CC1 | 92 | 13 | i | -1 | 7
COc1ccc(S(=O)(=O)NC2CCSc3ccccc32)cc1OC (centres undefined) | -4 | 2 | i | / | /
Cc1ccc(N2C(=O)c3ccc(C(=O)N4CCN(Cc5ccccc5)CC4)cc3C2=O)cc1 | -5 | 4 | i | 1 | -2
CCN(CC)c1ccc(NC(=O)CSc2ccsc2[N+](=O)[O-])c(C)c1 | ? | 8 | + | 0 | 3
COc1ccc(/C=N/NC(=O)Cn2c(Cc3ccc(OC)c(OC)c3)nc3ccccc32)cc1 | + | 4 | + | 0 | -1
CN1CC=C2C(C#N)=C(N)C(C#N)(C#N)C(c3ccsc3)C2C1 (centres undefined) | ? | 122 | ? | 0 | 7
COC(=O)C1=C(C)N(c2ccc(OC)cc2)C(=O)/C1=C\c1cccs1 | + | -9 | + | 1 | -4
CC(=O)NC(=S)c1c(N)n(Cc2ccccc2)c(=O)n(C)c1=O | -11 | / | i | -1 | 2
SMILES | eIF4H FP inh | PABP1 MLLE inh | PABP polyA inh | PERK inhibitor | eIF4E-4G inh
O=C1CSC(c2ccc(Cl)cc2)N1Nc1nc(N2CCOCC2)nc(N2CCOCC2)n1 (centres undefined) | -4 | -13 | i | 0 | -1
O=[N+]([O-])c1cc2ccccc2c(O)c1O | / | 41* | / | / | /
CCc1cccc(NC(=O)CCS(=O)(=O)c2ccc(Br)cc2)c1 | 81* | -8 | i | / | /
COc1ccc(CN(C)C(=O)[C@H]2O[C@@H](n3ccc(=O)[nH]c3=O)[C@H](O)[C@@H]2O)cc1OC | / | 0 | / | / | /
COC(=O)CCCC1=CC2=CC(=O)C(C)(OC(=O)c3cccs3)C(=O)C2=CN1Cc1ccco1 (centres undefined) | 61* | 10 | + | / | 8
O=C(Nc1cccc(Cl)c1)c1cc(N=Nc2ccc([N+](=O)[O-])cc2Cl)ccc1O | 81 | -5 | + | 0 | 33*
